Reference: PubChem BioAssay (Tox21)
Records with an inconclusive call do not appear. The source made the active and inactive calls. Unless noted, calls follow the shape of the dose curve; as a rule, active = well fitted curve in the direction sought with a large enough effect in the repeat runs; inconclusive = weak or mixed curves; inactive = no such curve, though single readings can be large; an effect the other way counts as inactive or inconclusive.

Tests used:
[1] = target: Thyrotropin-releasing hormone receptor (Homo sapiens) (UniProt P34981); assay: qHTS assay to identify small molecule agonists of the thyrotropin-releasing hormone receptor (TRHR) signaling pathway (AID 1346891; calls by dose curve; also: series mostly up to about 58 µM)
Method in brief: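 HEK293 cells expressing TRHR plated 18 h at 37 C/5% CO2, calcium dye-loaded 2 h at 37 C, then compound added (agonist mode); kinetic calcium fluorescence read 3 min at 1 s intervals; 15 concentrations in triplicate.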

[2] = Human pregnane X receptor (PXR) small molecule agonists, qHTS cell viability counter screen (AID 1346977); also: nearly all actives have a fitted effect of over 50% in size; also: potency is read from the fitted curve at half-maximal effect
Method in brief: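 PXR-Luc HepG2 cells (2,000/well, 5% charcoal-stripped FBS) preincubated 5 hr, then exposed to compounds 24 hr at 37 C. Viability read in the same wells by CellTiter-Fluor fluorescence, reagent added at 23 hr, 1 hr incubation.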

[3] = Caspase-3/7 induction in HepG2 cells by small molecules, qHTS assay (AID 1346978); also: nearly all actives have a fitted effect of over 15% in size
Method in brief: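 Wild-type HepG2 cells (2,000/well) were settled 5 h at 37 C, 5% CO2, then exposed to compounds in DMSO for 17 h. Caspase-3/7 activity was read by luminescence 30 min after adding Caspase-Glo 3/7 reagent at room temperature.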

[4] = Caspase-3/7 induction in HepG2 cells by small molecules, qHTS cell viability counter screen (AID 1346981); also: nearly all actives have a fitted effect of over 30% in size; also: potency is read from the fitted curve at half-maximal effect
Method in brief: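 Steps: seed 2,000 HepG2 cells per well; incubate 5 hr at 37 C; pin-add compounds in DMSO; incubate 16 hr; add CellTiter-Fluor; after 1 hr at 37 C and 5% CO2, read fluorescence.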

[5] = target: Nuclear receptor subfamily 1 group I member 2 (Homo sapiens) (UniProt O75469); assay: Human pregnane X receptor (PXR) small molecule agonists, qHTS assay (AID 1346982); also: nearly all actives have a fitted effect of over 35% in size; also: potency is read from the fitted curve at half-maximal effect
Method in brief: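 Agonist mode qHTS: PXR-Luc HepG2 cells plated 5 hr before DMSO-dissolved compounds were pinned in, cultured 24 hr at 37 C, 5% CO2; ONE-Glo luminescence readout.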

[6] = target: Cytochrome P450 2D6 (Homo sapiens) (UniProt P10635); assay: Cytochrome P450 Family 2 Subfamily D Member 6 (CYP2D6) small molecule antagonists: luciferase reporter qHTS assay (AID 1671196); also: nearly all actives have a fitted effect of over 50% in size; also: potency is read from the fitted curve at half-maximal effect
Method in brief: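 P450-Glo format: CYP2D6 converts a proluciferin substrate to luciferin in an NADPH-driven reaction lasting 1 h at room temperature. Light output, proportional to CYP2D6 activity, reflects interference by test chemicals.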

[7] = target: Cytochrome P450 2C9 (Homo sapiens) (UniProt P11712); assay: Cytochrome P450 Family 2 Subfamily C Member 9 (CYP2C9) small molecule antagonists: luciferase reporter qHTS assay (AID 1671198); also: nearly all actives have a fitted effect of over 50% in size; also: potency is read from the fitted curve at half-maximal effect
Method in brief: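 CYP2C9 activity was measured with a P450-Glo proluciferin substrate. Enzyme–substrate mix was held with compound for 10 min at room temperature, then NADPH regeneration solution was added for 1 h at 37C. Luciferin product was read as luminescence.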

[8] = target: Voltage-gated inwardly rectifying potassium channel KCNH2 (Homo sapiens) (UniProt Q12809); assay: Human Ether-a-go-go-Related Gene (hERG) channel small molecule antagonists: fluorescence cell-based qHTS assay (AID 1671200);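 also: hERG-expressing U2OS cells given a thallium stimulus after FluxOR II dye loading; series mostly up to about 77 µM; nearly all actives have a fitted effect of over 50% in size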
Method in brief: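 hERG-U2OS cells plated overnight at 37 C, loaded with FluxOR II dye 1 h at RT in dark; after 10 min, thallium stimulus added. Fluorescence (480/540 nm) read kinetically for 2 min at 1 s intervals.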

[9] = target: Cytochrome P450 3A4 (Homo sapiens) (UniProt P08684); assay: Cytochrome P450 Family 3 Subfamily A Member 4 (CYP3A4) small molecule antagonists: luciferase reporter qHTS assay (AID 1671201); also: nearly all actives have a fitted effect of over 50% in size; also: potency is read from the fitted curve at half-maximal effect
Method in brief: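 P450-Glo CYP3A4 luminescent assay: compounds preincubated 10 min at room temperature with enzyme and proluciferin substrate, NADPH regeneration added, 1 h room-temperature reaction, stopped with luciferin detection reagent; luminescence read after 20 min. Ketoconazole positive control.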

[10] = target: Cytochrome P450 2C19 (Homo sapiens) (UniProt P33261); assay: Cytochrome P450 Family 2 Subfamily C Member 19 (CYP2C19) small molecule antagonists: luciferase reporter qHTS assay (AID 1671197); also: nearly all actives have a fitted effect of over 65% in size; also: potency is read from the fitted curve at half-maximal effect
Method in brief: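 P450-Glo CYP2C19 screening system; proluciferin substrate; DMSO compound stocks; 10 min RT preincubation; NADPH regeneration, 1 h at 37C; luciferin detection reagent, 20 min RT; luminescence as RLU.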

[11] = target: Cytochrome P450 1A2 (Homo sapiens) (UniProt P05177); assay: Cytochrome P450 Family 1 Subfamily A Member 2 (CYP1A2) small molecule antagonists: luciferase reporter qHTS assay (AID 1671199); also: nearly all actives have a fitted effect of over 50% in size; also: potency is read from the fitted curve at half-maximal effect
Method in brief: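 Inhibition of CYP1A2 conversion of proluciferin to luciferin, detected by luminescence. Reaction run 1 h at room temperature with NADPH regeneration after brief compound preincubation.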

[12] = Caspase-3/7 induction in CHO-K1 cells by small molecules, qHTS assay (AID 1346980); also: nearly all actives have a fitted effect of over 15% in size
Method in brief: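 Wild-type cells were seeded at 1,500 per well and settled 5 hr at 37 C, 5% CO2, then exposed to DMSO-dissolved compounds for 17 hr. Caspase-Glo 3/7 reagent was added, and luminescence was read after 30min at room temperature.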

[13] = target: Nuclear receptor subfamily 1 group I member 2 (Rattus norvegicus) (UniProt Q9R1A7); assay: Rat pregnane X receptor (rPXR) activation by small molecules, qHTS assay (AID 1346983); conditions: rPXR luciferase reporter cells, One-Glo luminescence, 24 h; max activation: active compounds read high; also: nearly all actives have a fitted effect of over 20% in size; also: potency is read from the fitted curve at half-maximal effect
Method in brief: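 Cell-based rPXR luciferase reporter assay, 2,000 cells per well, rested 5hr at 37 C before compound addition in DMSO, then 24 hr at 37 C. One-Glo reagent was added and luminescence read after 30 min at room temperature.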

[14] = target: Nuclear receptor subfamily 1 group I member 2 (Homo sapiens) (UniProt O75469); assay: Human pregnane X receptor (PXR) activation by small molecules, qHTS assay (AID 1346985); also: nearly all actives have a fitted effect of over 40% in size
Method in brief: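 DPX-2 cells (HepG2 co-transfected with a PXR response element and a CYP3A4-promoter luciferase construct) were seeded at 2,000 per well, rested 5 hr at 37C, then exposed to DMSO-dissolved compounds for 24 hr. Activation was read as luciferase luminescence.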

[15] = Caspase-3/7 induction in CHO-K1 cells by small molecules, qHTS cell viability counter screen (AID 1346979); also: nearly all actives have a fitted effect of over 35% in size; also: potency is read from the fitted curve at half-maximal effect
Method in brief: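 Wild-type CHO-K1 cells (1,500/well) treated with compound after 5 h plating; after 16 h at 37C, viability read as CellTiter-Fluor fluorescence following 1 h reagent incubation, in the same wells as the caspase read.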
% is scaled to controls: 0 for no effect and ±100 for the full control effect.

Chain of Cytochrome P450 3A4 (Homo sapiens) (P08684 whole entry, looked up): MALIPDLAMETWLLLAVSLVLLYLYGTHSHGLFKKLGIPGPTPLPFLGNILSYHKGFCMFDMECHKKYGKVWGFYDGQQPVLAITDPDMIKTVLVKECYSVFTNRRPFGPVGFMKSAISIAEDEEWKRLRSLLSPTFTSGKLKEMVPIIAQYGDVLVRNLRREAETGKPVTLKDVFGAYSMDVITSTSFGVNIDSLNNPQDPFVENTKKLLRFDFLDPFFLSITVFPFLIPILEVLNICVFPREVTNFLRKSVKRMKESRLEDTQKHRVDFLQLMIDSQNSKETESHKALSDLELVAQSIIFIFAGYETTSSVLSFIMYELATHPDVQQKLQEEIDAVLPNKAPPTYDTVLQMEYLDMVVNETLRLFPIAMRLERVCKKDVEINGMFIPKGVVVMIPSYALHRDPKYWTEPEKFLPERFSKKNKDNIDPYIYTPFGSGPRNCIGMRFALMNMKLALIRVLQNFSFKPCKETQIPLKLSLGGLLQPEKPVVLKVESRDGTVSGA
Chain of Cytochrome P450 2C9 (Homo sapiens) (P11712 whole entry, looked up): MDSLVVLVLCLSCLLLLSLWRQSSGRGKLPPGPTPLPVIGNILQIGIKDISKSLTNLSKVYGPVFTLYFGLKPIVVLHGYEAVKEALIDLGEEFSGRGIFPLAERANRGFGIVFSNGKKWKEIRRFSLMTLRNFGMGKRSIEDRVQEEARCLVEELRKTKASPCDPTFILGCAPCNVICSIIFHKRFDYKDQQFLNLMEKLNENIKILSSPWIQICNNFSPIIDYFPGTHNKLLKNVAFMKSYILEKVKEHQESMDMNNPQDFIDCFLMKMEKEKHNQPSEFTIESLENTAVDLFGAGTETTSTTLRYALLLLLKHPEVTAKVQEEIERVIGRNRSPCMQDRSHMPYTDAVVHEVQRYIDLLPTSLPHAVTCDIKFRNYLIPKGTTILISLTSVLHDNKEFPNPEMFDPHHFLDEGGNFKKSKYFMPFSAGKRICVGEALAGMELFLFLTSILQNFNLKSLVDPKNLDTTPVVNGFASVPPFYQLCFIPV
Chain of Cytochrome P450 2D6 (Homo sapiens) (P10635 whole entry, looked up): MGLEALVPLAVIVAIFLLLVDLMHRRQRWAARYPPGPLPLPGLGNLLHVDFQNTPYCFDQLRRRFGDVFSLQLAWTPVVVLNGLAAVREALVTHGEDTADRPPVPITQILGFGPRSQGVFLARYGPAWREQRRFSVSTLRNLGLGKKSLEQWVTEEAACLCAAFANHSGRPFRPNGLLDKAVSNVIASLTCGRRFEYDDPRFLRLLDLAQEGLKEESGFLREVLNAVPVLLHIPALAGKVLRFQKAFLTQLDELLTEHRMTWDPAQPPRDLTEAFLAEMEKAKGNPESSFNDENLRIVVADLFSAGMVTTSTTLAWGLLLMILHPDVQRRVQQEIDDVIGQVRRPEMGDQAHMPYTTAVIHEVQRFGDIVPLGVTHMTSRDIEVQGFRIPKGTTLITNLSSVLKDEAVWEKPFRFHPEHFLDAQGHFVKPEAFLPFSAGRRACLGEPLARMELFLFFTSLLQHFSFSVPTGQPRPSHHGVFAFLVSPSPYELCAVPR
Chain of Thyrotropin-releasing hormone receptor (Homo sapiens) (P34981 whole entry, looked up): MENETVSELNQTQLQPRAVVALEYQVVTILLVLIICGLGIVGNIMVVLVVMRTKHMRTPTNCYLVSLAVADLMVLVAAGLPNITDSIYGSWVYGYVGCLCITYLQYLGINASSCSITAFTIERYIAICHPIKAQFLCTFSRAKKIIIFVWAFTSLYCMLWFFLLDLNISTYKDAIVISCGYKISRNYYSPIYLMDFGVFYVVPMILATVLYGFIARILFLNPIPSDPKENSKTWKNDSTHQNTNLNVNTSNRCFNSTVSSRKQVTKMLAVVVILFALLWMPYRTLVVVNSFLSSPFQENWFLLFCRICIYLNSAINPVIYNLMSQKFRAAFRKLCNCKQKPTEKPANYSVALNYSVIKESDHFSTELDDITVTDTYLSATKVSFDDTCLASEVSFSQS
Chain of Cytochrome P450 1A2 (Homo sapiens) (P05177 whole entry, looked up): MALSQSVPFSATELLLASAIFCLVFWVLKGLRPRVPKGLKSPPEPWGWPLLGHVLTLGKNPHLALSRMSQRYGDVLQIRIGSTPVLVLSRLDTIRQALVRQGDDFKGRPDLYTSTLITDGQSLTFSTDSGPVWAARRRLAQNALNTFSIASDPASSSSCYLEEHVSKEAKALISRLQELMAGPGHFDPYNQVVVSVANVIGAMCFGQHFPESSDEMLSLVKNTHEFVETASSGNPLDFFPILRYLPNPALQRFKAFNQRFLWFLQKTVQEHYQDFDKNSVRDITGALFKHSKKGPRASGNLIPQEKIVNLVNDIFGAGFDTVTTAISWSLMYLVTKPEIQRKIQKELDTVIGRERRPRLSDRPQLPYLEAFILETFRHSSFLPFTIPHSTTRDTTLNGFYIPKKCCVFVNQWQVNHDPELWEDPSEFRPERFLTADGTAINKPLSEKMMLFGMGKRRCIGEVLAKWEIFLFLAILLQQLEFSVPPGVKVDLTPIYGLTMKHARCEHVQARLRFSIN
Chain of Voltage-gated inwardly rectifying potassium channel KCNH2 (Homo sapiens) (Q12809 whole entry, looked up): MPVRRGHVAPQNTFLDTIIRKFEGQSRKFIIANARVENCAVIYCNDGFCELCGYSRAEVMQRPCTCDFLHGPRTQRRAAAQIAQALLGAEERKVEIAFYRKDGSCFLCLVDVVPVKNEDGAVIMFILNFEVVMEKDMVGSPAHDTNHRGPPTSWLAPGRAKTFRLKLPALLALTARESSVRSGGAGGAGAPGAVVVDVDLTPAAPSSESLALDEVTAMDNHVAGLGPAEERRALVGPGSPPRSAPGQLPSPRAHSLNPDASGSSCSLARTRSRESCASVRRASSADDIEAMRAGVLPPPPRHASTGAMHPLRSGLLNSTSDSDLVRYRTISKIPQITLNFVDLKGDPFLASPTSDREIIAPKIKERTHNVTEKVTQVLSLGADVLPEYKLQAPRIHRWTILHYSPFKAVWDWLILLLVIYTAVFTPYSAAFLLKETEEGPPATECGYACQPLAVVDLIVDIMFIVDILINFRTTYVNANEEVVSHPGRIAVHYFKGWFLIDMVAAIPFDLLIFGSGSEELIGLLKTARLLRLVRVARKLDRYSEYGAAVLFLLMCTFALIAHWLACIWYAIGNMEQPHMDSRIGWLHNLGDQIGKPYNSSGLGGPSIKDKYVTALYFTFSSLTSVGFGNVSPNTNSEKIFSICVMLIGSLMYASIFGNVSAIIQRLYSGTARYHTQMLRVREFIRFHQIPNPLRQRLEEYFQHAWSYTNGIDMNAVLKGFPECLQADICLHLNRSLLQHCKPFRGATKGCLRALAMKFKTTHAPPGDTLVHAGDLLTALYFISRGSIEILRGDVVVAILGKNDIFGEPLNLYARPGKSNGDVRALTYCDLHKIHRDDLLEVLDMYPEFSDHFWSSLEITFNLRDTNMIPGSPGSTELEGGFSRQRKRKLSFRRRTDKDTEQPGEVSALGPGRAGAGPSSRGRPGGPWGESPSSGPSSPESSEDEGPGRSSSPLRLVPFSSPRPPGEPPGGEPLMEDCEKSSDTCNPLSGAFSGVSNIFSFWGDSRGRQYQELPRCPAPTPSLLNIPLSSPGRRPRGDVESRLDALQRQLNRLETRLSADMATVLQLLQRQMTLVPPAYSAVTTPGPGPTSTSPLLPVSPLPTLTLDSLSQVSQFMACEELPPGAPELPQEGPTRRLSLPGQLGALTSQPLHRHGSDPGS
Chain of Cytochrome P450 2C19 (Homo sapiens) (P33261 whole entry, looked up): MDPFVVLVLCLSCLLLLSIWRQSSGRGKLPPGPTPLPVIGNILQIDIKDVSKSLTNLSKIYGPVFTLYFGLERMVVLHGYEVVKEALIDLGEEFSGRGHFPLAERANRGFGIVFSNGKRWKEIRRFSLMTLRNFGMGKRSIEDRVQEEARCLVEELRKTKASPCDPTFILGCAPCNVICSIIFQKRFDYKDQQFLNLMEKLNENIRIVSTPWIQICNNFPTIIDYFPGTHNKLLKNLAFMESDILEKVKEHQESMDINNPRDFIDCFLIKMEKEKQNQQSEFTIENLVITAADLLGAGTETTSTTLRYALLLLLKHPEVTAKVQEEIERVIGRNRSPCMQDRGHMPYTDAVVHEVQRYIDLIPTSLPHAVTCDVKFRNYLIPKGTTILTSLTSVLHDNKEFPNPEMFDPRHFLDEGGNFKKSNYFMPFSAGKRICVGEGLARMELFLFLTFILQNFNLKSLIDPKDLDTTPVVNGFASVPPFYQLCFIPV
Chain of Nuclear receptor subfamily 1 group I member 2 (Homo sapiens) (O75469 whole entry, looked up): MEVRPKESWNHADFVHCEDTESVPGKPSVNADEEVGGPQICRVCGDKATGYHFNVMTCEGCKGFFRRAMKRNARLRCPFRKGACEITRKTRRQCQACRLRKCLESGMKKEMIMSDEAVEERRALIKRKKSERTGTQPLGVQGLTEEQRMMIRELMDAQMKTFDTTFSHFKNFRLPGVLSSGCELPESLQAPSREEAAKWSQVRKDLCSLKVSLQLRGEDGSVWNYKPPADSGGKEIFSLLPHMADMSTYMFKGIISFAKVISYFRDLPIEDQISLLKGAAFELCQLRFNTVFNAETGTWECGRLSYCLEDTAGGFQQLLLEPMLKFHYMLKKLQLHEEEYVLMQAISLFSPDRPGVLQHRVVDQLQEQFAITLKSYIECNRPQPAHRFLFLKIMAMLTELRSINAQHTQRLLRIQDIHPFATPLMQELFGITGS
Chain of Nuclear receptor subfamily 1 group I member 2 (Rattus norvegicus) (Q9R1A7 whole entry, looked up): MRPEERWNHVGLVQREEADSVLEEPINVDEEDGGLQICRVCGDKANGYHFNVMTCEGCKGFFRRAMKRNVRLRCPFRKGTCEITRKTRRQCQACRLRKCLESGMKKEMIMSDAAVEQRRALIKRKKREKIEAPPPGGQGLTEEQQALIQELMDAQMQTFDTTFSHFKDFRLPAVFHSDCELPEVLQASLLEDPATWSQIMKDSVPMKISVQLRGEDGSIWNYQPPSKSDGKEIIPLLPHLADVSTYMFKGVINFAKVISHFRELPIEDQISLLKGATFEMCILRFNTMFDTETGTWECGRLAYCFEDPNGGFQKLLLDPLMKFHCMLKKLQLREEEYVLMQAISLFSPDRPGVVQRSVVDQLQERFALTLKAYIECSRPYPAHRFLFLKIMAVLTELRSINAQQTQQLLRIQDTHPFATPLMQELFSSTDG

C=CC(=O)NC(C)(C)C
inactive: outcome [1] | Potency [2] | Potency [3] | Potency [4] | Potency [5] | Potency [6] | Potency [7] | Potency [8] | Potency [9]

O=C(Cl)c1ccc(F)c(Cl)c1
inactive: outcome [1] | Potency [2] | Potency [3] | Potency [5] | Potency [10] | Potency [7] | Potency [11] | Potency [8] | Potency [9]

Cc1cc(SC2=C(O)C[C@@](CCc3ccc(N)cc3)(C(C)C)OC2=O)c(C(C)(C)C)cc1CO
active: Potency [5] 30.6 µM
inactive: outcome [1] | Potency [2] | Potency [3] | Potency [12] | Potency [4] | Potency [6] | Potency [11] | Potency [8]

CC[C@H](NC(C)C)[C@H](O)c1ccc(O)c2[nH]c(=O)ccc12
inactive: outcome [1] | Potency [2] | Potency [3] | Potency [12] | Potency [5] | max activation [13] -3.27% | Potency [14] | Potency [10] | Potency [7] | Potency [11] | Potency [8]

CC(=O)Oc1cccc2c1C(=O)c1c(OC(C)=O)cc(C(=O)O)cc1C2=O
active: Potency [2] 29.8 µM | Potency [4] 29.8 µM
inactive: outcome [1] | Potency [3] | Potency [12] | Potency [5] | Potency [6] | Potency [10] | Potency [11] | Potency [8] | Potency [9]

C=C[Si]1(C)O[Si](C)(C=C)O[Si](C)(C=C)O[Si](C)(C=C)O1 (centres undefined)
inactive: outcome [1] | Potency [2] | Potency [3] | Potency [12] | Potency [6] | Potency [7] | Potency [8]
active: Potency [10] 63.3 µM

CC(=O)OCC(=O)[C@@]1(O)CC[C@H]2[C@@H]3CCC4=CC(=O)C=C[C@]4(C)[C@@]3(F)[C@@H](O)C[C@@]21C
inactive: outcome [1] | Potency [2] | Potency [3] | Potency [12] | Potency [5] | Potency [14] | Potency [6] | Potency [10] | Potency [11]
active: Potency [13] 8.91 µM

CCCCCO
inactive: outcome [1] | Potency [2] | Potency [3] | Potency [12] | Potency [4] | Potency [5] | Potency [6] | Potency [10] | Potency [7] | Potency [8] | Potency [9]

CC1(C)CC(O)CC(C)(C)N1[O]
inactive: outcome [1] | Potency [2] | Potency [3] | Potency [4] | Potency [5] | Potency [6] | Potency [7] | Potency [11]

COc1ccc(/C=C/c2cc(OC)cc(=O)o2)cc1
inactive: outcome [1] | Potency [2] | Potency [15] | Potency [12] | Potency [4] | Potency [6] | Potency [7] | Potency [9]
active: Potency [5] 8.84 µM | Potency [10] 4.09 µM | Potency [11] 9.15 µM

O=Cc1ccc(Cl)c([N+](=O)[O-])c1
active: Potency [15] 68.6 µM | Potency [6] 35.6 µM | Potency [10] 22.4 µM | Potency [7] 71 µM | Potency [11] 22.4 µM
inactive: outcome [1] | Potency [2] | Potency [12] | Potency [4] | Potency [5] | Potency [8]

C[C@]12CCC(=O)C=C1[C@@H]1C[C@@H]1[C@H]1[C@@H]3[C@@H]4C[C@@H]4[C@@]4(CCC(=O)O4)[C@@]3(C)CC[C@@H]12
active: Potency [10] 0.871 µM
inactive: outcome [1] | Potency [2] | Potency [3] | Potency [12] | Potency [4] | Potency [5] | Potency [6] | Potency [11] | Potency [9]

CC(C)C/C=C(\C=O)c1ccccc1
inactive: outcome [1] | Potency [2] | Potency [3] | Potency [12] | Potency [6]
active: Potency [5] 30.6 µM | Potency [10] 17.8 µM | Potency [7] 35.6 µM | Potency [11] 39.9 µM | Potency [9] 35.6 µM

O=C(OCCCCCOC(=O)c1ccccc1)c1ccccc1
inactive: outcome [1] | Potency [2] | Potency [15] | Potency [12] | Potency [4] | Potency [5] | Potency [6] | Potency [8] | Potency [9]
active: Potency [10] 56.4 µM | Potency [7] 11.2 µM | Potency [11] 7.96 µM

Cc1cc(C)n(CO)n1
inactive: outcome [1] | Potency [2] | Potency [3] | Potency [4] | Potency [5] | Potency [6] | Potency [10] | Potency [7] | Potency [11] | Potency [9]

Clc1nc2ccccc2nc1Cl
active: Potency [5] 61.8 µM | Potency [6] 64 µM | Potency [11] 5.09 µM
inactive: outcome [1] | Potency [2] | Potency [3] | Potency [12] | Potency [4] | Potency [10] | Potency [7] | Potency [8]

Nc1ccccc1Nc1ccccc1
inactive: outcome [1] | Potency [3] | Potency [8]
active: Potency [2] 30.7 µM | Potency [5] 19.4 µM | Potency [11] 7.12 µM | Potency [9] 31.8 µM

C=C(C)C(=O)OCCCCCCCCCCOC(=O)C(=C)C
active: Potency [6] 35.6 µM | Potency [11] 44.8 µM
inactive: outcome [1] | Potency [2] | Potency [3] | Potency [5] | Potency [10] | Potency [9]

Cc1ccccc1CCO
inactive: outcome [1] | Potency [2] | Potency [3] | Potency [12] | Potency [4] | Potency [5] | Potency [6] | Potency [10] | Potency [7] | Potency [11] | Potency [8] | Potency [9]

CC1(C)CC(=O)CC(C)(C)N1
inactive: outcome [1] | Potency [2] | Potency [15] | Potency [12] | Potency [4] | Potency [5] | Potency [6] | Potency [10] | Potency [7] | Potency [11] | Potency [9]

CC1(COc2ccc(CC3SC(=O)NC3=O)cc2)CCCCC1 (centres undefined)
inactive: outcome [1] | Potency [2] | Potency [3] | Potency [12] | Potency [4] | max activation [13] 5.72% | Potency [6] | Potency [11] | Potency [8] | Potency [9]
